# Results from ChEMBL document CHEMBL1201862, “PubChem BioAssay data set” (2004).
# Out of some 58,000 sequences screened, about 3,600 (6.2%) were called active. Rule as the data show it: active = GI50 up to about 1.1 µM and inactive = higher. The entries come from a sample that favours actives as a whole. Results with a measured potency or affinity are listed apart.
# System: NCI-H23
row,Substance,GI50 [µM]
1,"mu-(1,7-nanodiamine-N,N')bis-(cis-aminedichloroplatimum (II)), CHEMBL2146215",4.37
2,"[Bis(aminomethyl)pentamethylenesilane]tetrachloropaltinum(IV), CHEMBL2146204",1.51
3,"CISPLATIN, CHEMBL11359",0.783
4,"[Bis(aminomethyl)pentamethylenesilane]dichloropaltinum(II), CHEMBL2146202",4.59
5,"[Bis(aminomethyl)dimethylsilane]tetrachloroplatinum(IV), CHEMBL2146190",3.98
6,"[Bis(aminomethyl)tetramethylenesilane]dichloropaltinum(II), CHEMBL2146205",13.5
7,"[Bis(aminomethyl)tetramethylenesilane]tetrachloropaltinum(IV), CHEMBL2146189",3.33
8,"[Bis(aminomethyl)diethylsilane]tetrachloroplatinum(IV), CHEMBL2146203",2.79
